Bioassay records deposited in PubChem by National Center for Advancing Translational Sciences (NCATS).
Hits are enriched below; roughly 1.3% of the tested compounds scored in any of these assays.
rTrxR1 inhibitor: inhibitors of rat thioredoxin reductase 1. AID 588453. 1% of 390,000 active. Potency, µM (series often up to 114 µM), for the others: top-dose activity change, negative = inhibition, actives largely listed as inhibitors. recombinant rTrxR1, NADPH fluorescence consumption, selenite substrate; also: potency is read from the fitted curve at half-maximal effect; nearly all actives have a fitted effect of over 65% in size
Target sequence (O89049 whole entry, looked up): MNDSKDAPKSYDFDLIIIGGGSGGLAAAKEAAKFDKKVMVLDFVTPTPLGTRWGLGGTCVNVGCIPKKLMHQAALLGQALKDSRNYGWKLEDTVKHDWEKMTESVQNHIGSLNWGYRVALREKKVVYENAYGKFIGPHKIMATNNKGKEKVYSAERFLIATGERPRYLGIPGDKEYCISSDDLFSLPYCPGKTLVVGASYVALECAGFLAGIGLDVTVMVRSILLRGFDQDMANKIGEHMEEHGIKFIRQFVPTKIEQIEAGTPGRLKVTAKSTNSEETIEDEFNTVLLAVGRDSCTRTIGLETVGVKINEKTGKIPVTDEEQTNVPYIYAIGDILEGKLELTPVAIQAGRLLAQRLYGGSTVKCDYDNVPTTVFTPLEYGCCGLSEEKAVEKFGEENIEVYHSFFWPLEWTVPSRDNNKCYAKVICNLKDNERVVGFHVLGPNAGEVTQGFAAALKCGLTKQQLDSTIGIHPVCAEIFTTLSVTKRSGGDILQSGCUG
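Rat TrxR1 (90 nM in the dispensed reagent) was pre-reduced with 400 uM NADPH for 5 min at room temperature, then incubated with compound for 15 min. After 400 uM selenite was added, NADPH fluorescence (Ex 340/Em 450 nm) was followed for 8 min.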
GALK inhibitor: blocks human galactokinase activity; P51570; Purified GALK, Kinase-Glo residual ATP luminescence; Potency, µM (highest dose often 57.5 µM), without a hit: at the highest dose activity change, negative = inhibition, usual class: inhibitors; 0.007% of 270,000 active; also: potency is read from the fitted curve at half-maximal effect
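Quantitative HTS: GALK 5 nM, ATP 35 uM, galactose 100 uM, 1 h room temperature, then luciferase-based ATP detection.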
KAT2A inh: blocks human GCN5L2 histone acetyltransferase; GCN5L2 HAT assay, ThioGlo1 CoA-SH fluorescence; Potency, µM (doses to about 58.9 µM), for the others: top-dose activity change, negative = inhibition, most hits filed as inhibitors; 0.21% of 390,000 active; AID 504327; also: potency is read from the fitted curve at half-maximal effect
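GCN5L2 (20nM final) in 50mM HEPES, 0.1mM EDTA pH 7.5, 0.01% Tween-20 was preincubated 15 min at room temperature with compound, then given ThioGlo1 (50uM), H3(1-25) peptide (75uM) and acetyl-CoA (70uM); CoA-thiol fluorescence (Ex340/Em540) was read at 0 and 20 min.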
TrxR1 substrate: substrates of rat thioredoxin reductase 1. Potency, µM (series often up to 114 µM), for inactives: at the highest dose activity change, negative = substrate turnover. 0.01% of 390,000 active. purified TrxR1 substrate turnover, NADPH consumption readout. O89049; also: potency is read from the fitted curve at half-maximal effect; nearly all actives have a fitted effect of over 50% in size
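Rat TrxR1, dispensed at 90 nM, was prereduced with 400 uM NADPH (final) for 5 min at ~22 deg C, then incubated with compound 15 min before 400 uM selenite. A first-read NADPH fluorescence drop versus no-compound background flagged substrates.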
Pin1 inh: inhibitors of human Pin1 | Potency, µM (top dose mostly 115 µM), without a hit: at the top dose activity, negative = inhibition, hits mostly inhibitors | AID 504891 | Pin1 FP peptide displacement, HiFluor488, 10 min | 0.009% of 390,000 active | Q13526; active = well fitted inhibition curve with a large enough effect in the polarisation, with a control signal flat, not every such curve was filed as active; inconclusive = small, poorly fitted or top-dose-only effect, or effect the other way, or a change in a side signal; inactive = no such curve, though single readings can be large or run the other way; the % refers to the polarisation; also: potency is read from the fitted curve at half-maximal effect
Target sequence (Q13526 whole entry, looked up): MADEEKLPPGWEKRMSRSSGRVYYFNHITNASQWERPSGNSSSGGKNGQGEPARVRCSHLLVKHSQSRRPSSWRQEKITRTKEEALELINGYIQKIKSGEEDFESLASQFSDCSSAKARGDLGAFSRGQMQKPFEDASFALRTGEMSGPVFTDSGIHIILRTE
Giardia killer: kills Giardia lamblia; 0.15% of 340,000 active; Giardia lamblia trophozoite viability; AID 540267; activity change, % at 7.66 µM, hits read low; in the data active = activity change below about -80%; inconclusive = between about -30% and that limit;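 also: parasites exposed to compound for two days anaerobically before the ATP read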
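Trophozoites 100 cells/well + cpd; 48 hrs, 37 deg C, anaerobic. ATPLite 1-Step added, 15-30 min RT, luminescence read (ATP-based viability).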
Numbers without * were called inactive; ? = inconclusive; . = no result given; ! = not active in a repeat; [ ] = dose if it differs, or a comment. Unless noted, calls follow the shape of the dose curve; as a rule, active = well fitted curve in the direction sought with a large enough effect; inconclusive = small, poorly fitted or top-dose-only effect, or another doubt; inactive = no such curve, though single readings can be large; an effect the other way counts as inactive or inconclusive. % is scaled to controls: 0 for no effect and ±100 for the full control effect.

SMILES	rTrxR1 inhibitor	GALK inhibitor	KAT2A inh	TrxR1 substrate	Pin1 inh	Giardia killer
CNCCc1c[nH]c2ccc(O)cc12	?	.	-0.5%	5.6%[57.1 µM]	-10.0%	2.4
O=C(Cc1ccccc1)NC(Cc1ccc(Cl)cc1)C(=O)O (centres undefined)	9.6%	-0.5%	-0.1%	-1.5%	-9.2%	-9.9
CN[C@H](CC(C)C)C(=O)N[C@H]1C(=O)N[C@@H](CC(N)=O)C(=O)N[C@@H]2C(=O)N[C@H]3C(=O)N[C@H](C(=O)N[C@H](C(=O)O)c4cc(O)cc(O)c4-c4cc3ccc4O)[C@H](O)c3ccc(c(Cl)c3)Oc3cc2cc(c3O[C@@H]2O[C@H](CO)[C@@H](O)[C@H](O)[C@@H]2O[C@H]2C[C@](C)(N)[C@H](O)[C@H](C)O2)Oc2ccc(cc2Cl)[C@H]1O	8.8%[57.1 µM]	.	0.5%	9.4%[57.1 µM]	.	.
Cc1cc(/C=C2/C(=O)NC(=O)N(C)C2=O)c(C)n1-c1ccccc1	0.6%	-2.3%	-2.6%	5.6%	11.9%	4.0
CN(C)c1ccc(C=C2C(=O)NC(=O)NC2=O)cc1[N+](=O)[O-]	?	-0.6%	-13.1%	1.2%[57.1 µM]	3.4%	7.8
O=[N+]([O-])c1cc([As](=O)(O)c2ccc(O)c([N+](=O)[O-])c2)ccc1O	-7.1%[57.1 µM]	0.7%	-3.7%	-0.5%[57.1 µM]	-12.6%	-83.4*
COc1ccc(-c2cc3nc(C)c(CCC(=O)N4CCN(c5cc(C)ccc5C)CC4)c(C)n3n2)c(OC)c1	40.9%	.	0.6%	17.7%	-8.1%	.
Cn1ncnc2c(=O)n(C)c(=O)nc1-2	?	1.26µM*	-2.2%	39.8µM*	?	-88.3*
COc1ccc(-c2cc(=O)c3cc(OCC(=O)OC(C)C)ccc3o2)cc1	24.9%	.	10.7%	172.9%	7.0%	.
COC[C@H]1OC(=O)c2coc3c2[C@@]1(C)C1=C(C3=O)C2CCC(=O)[C@@]2(C)C[C@H]1OC(C)=O (some centres undefined)	15µM*!	.	-6.7%	14.8%[57.1 µM]	.	.
CN1C(=O)C(=Cc2ccc(-c3cccc(Cl)c3)o2)C(=O)N(C)C1=O	.	.	-12.0%	.	.	.
O=C(CO)C(O)C(O)C(O)CO (centres undefined)	6.0%	.	-1.4%	-3.5%	?	9.1
N[C@@H](Cc1ccc(N(CCCl)CCCl)cc1)C(=O)O	?	.	-18.4%	2.4%	1.4%	3.5
Cc1c(CCNS(=O)(=O)c2ccccc2)sc2nc(-c3ccc(Cl)cc3)nn12	-0.7%[57.1 µM]	.	-8.4%	-9.3%[57.1 µM]	?	.
CN(C)c1ccc(N=Nc2ccccc2)cc1	2.3%	.	.	-9.1%	.	.
O=C1NC(=O)C(=Cc2csc3ccccc23)C(=O)N1	?	-2.1%	-7.8%	6.6%[57.1 µM]	5.7%	1.2
O=C1NC(=O)C(=Cc2cc3c(cc2[N+](=O)[O-])OCO3)C(=O)N1	8.91µM*	-1.0%	-9.0%	9.5%	-15.8%	-0.1
Cc1cc2c(C(C)C)c(O)c(O)c(C=O)c2c(O)c1-c1c(C)cc2c(C(C)C)c(O)c(O)c(C=O)c2c1O	39.8µM*	?	7.94µM*	?	.	.
Cc1cccc(N2C(=O)NC(=O)/C(=C\c3ccc4c(c3)CCCN4Cc3ccccc3)C2=O)c1	?	-6.9%	-16.6%	11.5%[57.1 µM]	?	1.1
CN(C)c1ccc(C=C2C(=O)NC(=S)NC2=O)cc1[N+](=O)[O-]	3.98µM*	-1.9%	-15.3%	4.9%[57.1 µM]	-14.4%	-10.1
N#CC(O[C@@H]1OC(COC2OC(CO)C(O)C(O)[C@@H]2O)C(O)C(O)C1O)c1ccccc1 (some centres undefined)	.	.	10.0%	.	.	.
C=CCn1c(O)c(/C=C2/C=c3ccccc3=N2)c(=O)[nH]c1=S	20µM*	-2.7%	?	-7.0%	29.2%	5.5
Cc1noc(C)c1C(=O)N1CCC2(CC1)Oc1ccc(F)cc1C(=O)C21CC(c2ccc(Cl)cc2)=NO1 (centres undefined)	?	-1.8%	-8.7%	4.3%	4.2%	-16.4
O=C1NC(=S)N(c2ccccc2F)C(=O)/C1=C\c1cccs1	8.91µM*	-0.2%	-18.9%	-2.1%	?	12.3
CC(=O)N1CC[N+](C)(C)CC1	.	.	20µM*	.	.	.
SMILES	rTrxR1 inhibitor	GALK inhibitor	KAT2A inh	TrxR1 substrate	Pin1 inh	Giardia killer
Nc1ccc2ccc3cccc[n+]3c2c1	70.8µM*	-6.0%	-22.6%	-17.0%	?	?
COc1ccc(NC2CC(=O)N(C(C)C)C2=O)cc1 (centres undefined)	3.55µM*	0.4%	-23.6%	1.8%[57.1 µM]	-2.2%	14.4
CSc1nc(N)c(N=Nc2ccc([As](=O)(O)O)cc2)c(=O)[nH]1	3.98µM*	2.2%	-8.6%	5.9%[57.1 µM]	?	-9.1
O=C(Nc1ccc2oc(-c3cccnc3)nc2c1)c1ccc(-c2cccc(Cl)c2)o1	-34.1%	.	-4.6%	16.8%	55.7%	.
COc1ccc(N2C(=O)NC(=O)/C(=C\c3ccccc3[N+](=O)[O-])C2=O)cc1	10µM*	5.0%	3.0%	-5.9%	-10.7%	-0.7
Cc1oc(-c2ccccc2F)nc1CS(=O)CC(=O)N1CCC2(CC1)OCCO2 (centres undefined)	?	-0.2%	-1.7%	7.7%	0.7%	-27.0
NC(C(=O)O)C1CC(Cl)=NO1 (centres undefined)	.	.	-2.8%	.	.	.
Cc1ccccc1C(=O)Nc1ccc(C(=O)OCc2cc(=O)n3nc(C4CC4)sc3n2)cc1	15.4%[57.1 µM]	.	-10.3%	1.9%[57.1 µM]	?	.
CCN(CC)C(=O)c1ccc2c(c1)C1C(Cl)C(Sc3ccccc3[N+](=O)[O-])CC1C(C(=O)O)N2 (centres undefined)	50.1µM*	8.0%	12.6µM*	4.1%	?	10.2
C=CC[C@@H](CC/C=C/C=C/CC/C=C\[C@@H]1CSC([C@@H]2C[C@@H]2C)=N1)OC	50.1µM*	.	0.2%	-0.3%	5.2%	38.6
CCOC(=O)C1=CC(=C2C(=O)N(CC)C(=S)N(CC)C2=O)c2ccccc2O1	39.8µM*	-3.6%	-6.5%	-10.1%	25.3%	-3.2
CN1C(=O)C(=Cc2ccccc2Oc2ccc(Cl)c(F)c2)C(=O)N(C)C1=O	11.2µM*	5.9%	-3.3%	-5.5%	4.4%	10.3
COc1ccccc1C(=O)Nc1ccc2nc(SCC(=O)N(C)c3ccccc3)sc2c1	31.8%	.	-13.8%	5.5%	12.2%	.
